Results on 79 molecules are retold here after PubChem BioAssay AID624405 (Broad Institute, 2012).

SMILES strings stand for the structures. Among all 1,900 compounds or so, about 250 (13%) were called active. About 4% were inconclusive and are not listed.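 How the source made its calls: active means fitted curve reaches 40% rescue activity at or below the top valid dose, in every test run; inconclusive means test runs disagree, some active and some inactive; inactive means every run misses the threshold or moves the wrong way.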 These entries were drawn from the full list. Entries with a potency or affinity are not part of this list.

This test can be described thus: suppressors of statin myotoxicity in myotubes, dose response, cell-based, C2C12 myotubes, ATP luminescence, cherry pick (AID 624405).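 Further: myotubes are challenged with simvastatin at 10 µM to lower ATP.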 The conditions noted are these: C2C12 myotubes + simvastatin, 48 h, scaled: DMSO wells 0, geranylgeraniol wells 100; series mostly up to 19.5 µM; rescue activity (ATP increase): at the top concentration.
As for `Cc1ccc(S(=O)(=O)N(C)C[C@@H]2Oc3ncc(C#Cc4cccc(F)c4)cc3C(=O)N([C@H](C)CO)C[C@@H]2C)cc1`, the “rescue activity (ATP increase)” value is 25.8% (inactive). The result for `C[C@@H]1CCCCO[C@@H](CN(C)C(=O)Nc2cccc3ccccc23)[C@@H](C)CN([C@H](C)CO)C(=O)c2cc(NS(=O)(=O)c3ccc(Cl)cc3)ccc2O1` reads 9.86% [at 21 µM] (inactive). The result for `C[C@H](CO)N1C[C@H](C)[C@H](CN(C)C(=O)Nc2ccc3c(c2)OCO3)Oc2ncc(C#Cc3ccc(F)cc3)cc2C1=O` reads 8.89% (inactive); that for `CC(C)CC#Cc1cnc2c(c1)C(=O)N([C@H](C)CO)C[C@@H](C)[C@H](CN(C)C(=O)Cc1ccccc1)O2`, 11.1% (inactive). The result for `C[C@H]1CN([C@@H](C)CO)C(=O)c2cc(C#Cc3cccc(F)c3)cnc2O[C@@H]1CN(C)C(=O)C1CCCCC1` reads 24.4% (inactive); that for `COc1cccc(-c2cnc3c(c2)C(=O)N([C@H](C)CO)C[C@H](C)[C@H](CN(C)Cc2ccccc2)O3)c1`, 17.4% (inactive); that for `C[C@H](CO)N1C[C@H](C)[C@H](CN(C)C(=O)Nc2cccc3ccccc23)Oc2ncc(C#Cc3ccc(C(F)(F)F)cc3)cc2C1=O`, 8.24% [at 21 µM] (inactive). In the case of `COc1ccc(C#Cc2cnc3c(c2)C(=O)N([C@H](C)CO)C[C@H](C)[C@H](CN(C)Cc2cccc(C(F)(F)F)c2)O3)cc1OC`, the “rescue activity (ATP increase)” value was 20.9% (inactive). The result for `C[C@H](CO)N1C[C@H](C)[C@@H](CN(C)CC2CCCC2)Oc2ncc(C#Cc3ccncc3)cc2C1=O` reads 31.5% [at 18 µM] (inactive); that for `CC(C)CC#Cc1cnc2c(c1)C(=O)N([C@@H](C)CO)C[C@@H](C)[C@H](CN(C)C(=O)Cc1ccccc1)O2`, -4.83% (inactive); that for `Cc1cc2c(cc1C)/C(=C\C(N)=O)NC(C)(C)C2`, -8.58% (inactive).

`COc1cc(C(N)=O)ccc1OCc1ccccc1`: the “rescue activity (ATP increase)” value is 8.22% (inactive). On to `CCN(CC)C(=O)CSc1nnc([C@H](CCSC)NC(=O)OC(C)(C)C)o1`, for which the “rescue activity (ATP increase)” value was -9.94% (inactive). Turning to `O=C(NCc1ccccc1)Oc1cccc(Cl)c1`, the “rescue activity (ATP increase)” value is 26.1% (inactive). As for `Cc1cc(NC(=O)c2ccc(Cl)c(S(=O)(=O)N3CCOCC3)c2)no1`, the “rescue activity (ATP increase)” value was -10.7% (inactive). The result for `C[C@H]1CN([C@@H](C)CO)C(=O)c2cc(NS(=O)(=O)c3ccc(F)cc3)ccc2O[C@H]1CN(C)Cc1ccc(-c2ccccc2)cc1` reads 5.05% (inactive).

On to `CN1C[C@@H]2[C@H](c3ccccc31)[C@@H](CO)N2Cc1ccccc1`, for which the “rescue activity (ATP increase)” value is 21.2% [at 21 µM] (inactive). For the molecule `C[C@@H]1CN([C@@H](C)CO)C(=O)c2cc(NC(=O)c3ccccc3)ccc2O[C@@H](C)CCCCO[C@H]1CN(C)C(=O)CCCN(C)C`, the “rescue activity (ATP increase)” value was 4.85% (inactive). The result for `C[C@H]1CCCCO[C@H](CN(C)C(=O)Nc2cccc3ccccc23)[C@@H](C)CN([C@@H](C)CO)C(=O)c2cc(NS(=O)(=O)c3ccc(Cl)cc3)ccc2O1` reads -11.2% (inactive); that for `C[C@@H]1CN([C@H](C)CO)C(=O)c2cc(NC(=O)Nc3ccc(F)cc3)ccc2O[C@@H](C)CCCCO[C@H]1CN(C)S(=O)(=O)c1cccs1`, 7.63% (inactive). `O=C(CN1CCN(c2ccccn2)CC1)NCCc1ccccc1`: the “rescue activity (ATP increase)” value was 4.85% (inactive). Turning to `CS(=O)(=O)N(CC(=O)NCc1ccccc1)C1CCCCC1`, the “rescue activity (ATP increase)” value is 0.866% (inactive). Regarding `CSc1cc(-c2ccc(Cl)cc2)c(C(=O)NC(C)C)s1`, the “rescue activity (ATP increase)” value is 4.58% (inactive). Regarding `Cc1noc(C)c1NC(=O)Nc1cccc2c1O[C@H](CN(C)Cc1ccc(-c3ccccc3)cc1)[C@@H](C)CN([C@@H](C)CO)C2=O`, the “rescue activity (ATP increase)” value was -5.23% (inactive). The result for `Cc1noc(C)c1NC(=O)Nc1cccc2c1O[C@@H](CN(C)Cc1ccc(-c3ccccc3)cc1)[C@H](C)CN([C@@H](C)CO)C2=O` reads 8.68% (inactive); that for `COc1ccc(NC(=O)Nc2cccc3c2O[C@@H](CN(C)Cc2ccc(Oc4ccccc4)cc2)[C@@H](C)CN([C@@H](C)CO)C3=O)cc1`, -0.035% (inactive); that for `COc1ccc(NC(=O)Nc2cccc3c2O[C@@H](CN(C)Cc2ccc(Oc4ccccc4)cc2)[C@@H](C)CN([C@H](C)CO)C3=O)cc1`, -21% [at 21 µM] (inactive).

As to `C[C@@H]1CN([C@@H](C)CO)C(=O)c2cc(C#CC3CCCCC3)cnc2O[C@@H]1CN(C)C(=O)C1CCCCC1`, the “rescue activity (ATP increase)” value is -4.43% (inactive).

On to `CSc1nncn1/N=C/c1ccc2c(c1)OCO2`, for which the “rescue activity (ATP increase)” value was -1.45% (inactive).

`COc1cccc(-c2cnc3c(c2)C(=O)N([C@H](C)CO)C[C@H](C)[C@H](CN(C)C(=O)Nc2cccc4ccccc24)O3)c1`: the “rescue activity (ATP increase)” value was 9.55% (inactive). The result for `COc1cc(C(=O)Oc2cccc(C)c2)cc(OC)c1OC` reads -10.8% (inactive).

On to `COc1cc(S(=O)(=O)N2CCN(C(=O)c3ccccc3F)CC2)c(OC)cc1NC(C)=O`, for which the “rescue activity (ATP increase)” value is 0.236% (inactive). Consider `Cc1ccc(S(=O)(=O)N2CCCSCC2)cc1`, for which the “rescue activity (ATP increase)” value was 10.4% (inactive).

`COc1ccc(CN2CCN(C(=O)c3cccs3)CC2)cc1Br`: the “rescue activity (ATP increase)” value is 28.6% (inactive). The result for `O=C(c1cccs1)N1CCN(C2CCN(Cc3ccccc3)CC2)CC1` reads -9.46% (inactive). The result for `Cc1noc(N)c1C(=O)Nc1ccc(F)c(Cl)c1` reads 1.69% (inactive).

Regarding `Cc1nnc(Sc2nc3c(c(=O)n(C)c(=O)n3C)n2Cc2ccccc2Cl)s1`, the “rescue activity (ATP increase)” value is -13.5% (inactive). The result for `O=C1CCCC2=C1C(c1cccs1)Nc1ccc3ncccc3c12` (centres undefined) reads 24.9% (inactive); that for `CCCSc1nnc(CN2CCOCC2)n1C`, -4.41% (inactive). The result for `CCCNC(=O)C(=O)c1cccn1-c1ccsc1C(=O)OC` reads -13.7% (inactive); that for `CCOC(=O)c1ccc(NC(=O)N2CCCCC2)cc1`, -33.5% (inactive). The result for `C[C@H](CO)N1C[C@H](C)[C@H](CN(C)C(=O)Nc2ccc3c(c2)OCO3)OCCCC[C@H](C)Oc2ccc(NS(=O)(=O)c3ccc(F)cc3)cc2C1=O` reads 36.7% (inactive); that for `Cc1ccc(CN2CCC(C(=O)NCCC(C)C)CC2)o1`, -12.4% (inactive); that for `Cc1ccc(S(=O)(=O)N(C)C[C@H]2Oc3c(NC(=O)Nc4ccccc4)cccc3C(=O)N([C@@H](C)CO)C[C@@H]2C)cc1`, 14.2% (inactive). For `COc1ccc(S(=O)(=O)Nc2cccc3c2O[C@@H](CN(C)C(=O)Nc2ccc(F)cc2)[C@@H](C)CN([C@H](C)CO)C3=O)cc1`, the “rescue activity (ATP increase)” value is 13.7% (inactive). The result for `Cc1ccc(S(=O)(=O)N(C)C[C@@H]2Oc3c(NC(=O)Nc4ccccc4)cccc3C(=O)N([C@@H](C)CO)C[C@H]2C)cc1` reads -16% (inactive); that for `COc1ccc(S(=O)(=O)Nc2cccc3c2O[C@@H](CN(C)C(=O)Nc2ccc(F)cc2)[C@@H](C)CN([C@@H](C)CO)C3=O)cc1`, 8.52% (inactive); that for `Cc1ccc(S(=O)(=O)N(C)C[C@H]2Oc3c(NC(=O)Nc4ccccc4)cccc3C(=O)N([C@H](C)CO)C[C@@H]2C)cc1`, -0.949% (inactive).

`COc1ccc(S(=O)(=O)Nc2cccc3c2O[C@H](CN(C)C(=O)Nc2ccc(F)cc2)[C@@H](C)CN([C@H](C)CO)C3=O)cc1`: the “rescue activity (ATP increase)” value was 28.7% (inactive).

For the molecule `CN1C(=O)c2cc(NC(=O)c3ccc(F)c(F)c3)ccc2OC[C@H]2O[C@@H](CC(=O)Nc3ccc4c(c3)COC4)CC[C@@H]21`, the “rescue activity (ATP increase)” value is 26% [at 10 µM] (inactive).

Consider `CCSc1nc2sc3c(c2c(=O)n1-c1ccc(OC)cc1)CCN(C)C3`, for which the “rescue activity (ATP increase)” value is 40.1% (inactive). In the case of `COCCNC(=O)c1nn(-c2cc(OC)cc(OC)c2)c(=O)c2ccccc12`, the “rescue activity (ATP increase)” value was 0.939% (inactive). The result for `COc1ccc(S(=O)(=O)N(CC(C)C)CC(C)C)c2cccnc12` reads 9.83% (inactive); that for `Cc1cccc(NC(=O)COc2ccc3oc4c(c3c2)CCCC4)n1`, 31.6% (inactive). The result for `CO[C@H]1CC[C@@H]2CCOc3ccc(C#N)cc3C(=O)N(C)C[C@@H](OC)[C@@H](C)C(=O)N(C)C[C@H]1O2` reads 40.2% (inactive); that for `C[C@@H]1CN([C@H](C)CO)C(=O)c2cc(NS(=O)(=O)c3cccs3)ccc2O[C@@H](C)CCCCO[C@@H]1CN(C)Cc1ccc(C(F)(F)F)cc1`, -13.6% (inactive). On to `O=C(CSc1nnnn1-c1cccc2c1CCCC2)N1CCCCC1`, for which the “rescue activity (ATP increase)” value is 5.11% (inactive). In the case of `Cc1ccc(NC(=O)c2cccc(OCc3c(C)noc3C)c2)cc1`, the “rescue activity (ATP increase)” value was -87% (inactive). On to `COCCNC(=O)Nc1ccc2nc(-c3cccs3)c(-c3cccs3)nc2c1`, for which the “rescue activity (ATP increase)” value was -64.5% (inactive).

Regarding `COc1ccc(NC(=O)CSc2nccc(C)n2)cc1`, the “rescue activity (ATP increase)” value is 8.89% (inactive). The result for `O=C(CSc1nnc(CNc2ccc(F)cc2)n1Cc1ccccc1)N1CCOCC1` reads -5.13% (inactive).

Regarding `Cc1ccc(NC(=O)CCNS(=O)(=O)c2ccc3[nH]c(=O)oc3c2)cc1F`, the “rescue activity (ATP increase)” value is -26.9% (inactive).

With `C[C@@H]1CN([C@H](C)CO)C(=O)c2cc(C#CC3CCCCC3)cnc2O[C@H]1CN(C)C(=O)C1CCCCC1`, the “rescue activity (ATP increase)” value was -2.93% (inactive). Regarding `CCOC(=O)c1cccc(NC(=O)C2CCCO2)c1` (centres undefined), the “rescue activity (ATP increase)” value is 8.93% (inactive).

In the case of `Cc1ccc(C2C=C(c3ccccc3OC(F)F)Nc3ncnn32)cc1` (centres undefined), the “rescue activity (ATP increase)” value is 19.5% (inactive).

`CNC(=O)CC(=O)Nc1ccccc1C(=O)O`: the “rescue activity (ATP increase)” value was 13% (inactive). The result for `O=c1c2c3c(sc2nc2n1CCCS2)CCCC3` reads 44.9% (inactive). The result for `C=CCOC(=O)c1ccc(-n2cncn2)nc1` reads -9.68% (inactive). With `CCOCCc1nnc(NC(=O)C(CC)c2ccccc2)s1` (centres undefined), the “rescue activity (ATP increase)” value was -0.751% (inactive).

Turning to `CCC(C(=O)Nc1ccccc1-c1ccccc1)c1ccccc1` (centres undefined), the “rescue activity (ATP increase)” value was 1.13% (inactive). Turning to `COc1ccc(CN(C)C[C@@H]2Oc3ccc(NS(=O)(=O)c4ccc(C)cc4)cc3CC(=O)N([C@H](C)CO)C[C@H]2C)cc1`, the “rescue activity (ATP increase)” value is 16% (inactive). Consider `C[C@@H]1CN([C@H](C)CO)C(=O)Cc2cc(NS(=O)(=O)c3cccs3)ccc2O[C@@H]1CN(C)Cc1ccc(-c2ccccc2)cc1`, for which the “rescue activity (ATP increase)” value is 40.7% (inactive). In the case of `COc1ccc(S(=O)(=O)Nc2ccc3c(c2)CC(=O)N([C@H](C)CO)C[C@@H](C)[C@H](CN(C)Cc2ccccc2)O3)cc1`, the “rescue activity (ATP increase)” value was 25.7% [at 21 µM] (inactive). The result for `C[C@H]1CN([C@@H](C)CO)C(=O)Cc2cc(NS(=O)(=O)c3cn(C)cn3)ccc2O[C@@H]1CN(C)Cc1ccc(-c2ccccc2)cc1` reads 36.4% (inactive). The result for `Cc1ccc(S(=O)(=O)Nc2ccc3c(c2)CC(=O)N([C@@H](C)CO)C[C@@H](C)[C@H](CN(C)Cc2ccc(Oc4ccccc4)cc2)O3)cc1` reads 22.7% (inactive); that for `COc1ccc(CN(C)C[C@H]2Oc3ccc(NS(=O)(=O)c4ccccc4)cc3CC(=O)N([C@@H](C)CO)C[C@@H]2C)cc1`, 22.6% [at 21 µM] (inactive); that for `C[C@@H]1CN([C@@H](C)CO)C(=O)Cc2cc(NS(=O)(=O)c3ccc(F)cc3)ccc2O[C@H]1CN(C)Cc1ccc(-c2ccccc2)cc1`, 29.3% (inactive).

As for `Cc1ccc(S(=O)(=O)Nc2ccc3c(c2)CC(=O)N([C@H](C)CO)C[C@@H](C)[C@H](CN(C)Cc2ccc(-c4ccccc4)cc2)O3)cc1`, the “rescue activity (ATP increase)” value was 12.2% (inactive). For `COc1ccc(CN(C)C[C@H]2Oc3ccc(NS(=O)(=O)c4ccc(F)cc4)cc3CC(=O)N([C@@H](C)CO)C[C@@H]2C)cc1`, the “rescue activity (ATP increase)” value is 30% [at 21 µM] (inactive).
